Molecules are shown by their SMILES. Records with an inconclusive call do not appear. A call without a number means that no potency is given here. Activity calls are given as the source filed them. Unless noted, calls come from the whole dose curve; as a rule, active = well fitted curve in the direction sought with a large enough effect; inconclusive = small, poorly fitted or top-dose-only effect, or another doubt; inactive = no such curve, though single readings can be large; an effect the other way counts as inactive or inconclusive.

Chain of Protein phosphatase 1D (Homo sapiens) (O15297 whole entry, looked up): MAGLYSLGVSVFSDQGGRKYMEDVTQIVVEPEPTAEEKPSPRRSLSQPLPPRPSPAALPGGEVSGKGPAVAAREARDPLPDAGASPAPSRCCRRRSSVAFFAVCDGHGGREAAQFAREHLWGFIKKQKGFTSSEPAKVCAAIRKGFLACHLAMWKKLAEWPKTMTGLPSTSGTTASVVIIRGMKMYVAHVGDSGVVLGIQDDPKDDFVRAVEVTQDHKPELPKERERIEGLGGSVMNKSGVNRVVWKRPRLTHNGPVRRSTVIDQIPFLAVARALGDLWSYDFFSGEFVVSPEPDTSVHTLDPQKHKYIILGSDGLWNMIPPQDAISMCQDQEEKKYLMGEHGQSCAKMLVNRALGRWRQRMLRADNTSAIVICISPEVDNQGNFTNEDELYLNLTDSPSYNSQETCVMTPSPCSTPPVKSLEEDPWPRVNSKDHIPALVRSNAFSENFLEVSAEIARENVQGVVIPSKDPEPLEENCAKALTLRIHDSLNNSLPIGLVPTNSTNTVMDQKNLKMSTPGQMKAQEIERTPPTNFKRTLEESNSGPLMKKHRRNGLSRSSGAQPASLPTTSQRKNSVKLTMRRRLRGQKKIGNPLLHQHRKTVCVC

Tested on in the first test: not listed separately
The test is described as follows: qHTS to identify inhibitors of the type 1 interferon - major histocompatibility complex class I in skeletal muscle: primary screen against the NCATS Pharmaceutical Collection (AID 1347407).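 Note: luminescence of HiBiT knocked into endogenous HLA-B as interferon-induced MHC class I level.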 Particulars: human skeletal muscle cells, IFN-b-induced MHC-I HiBiT luminescence, 24 h; series mostly up to 45.9 µM. In a few lines: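 Cells were seeded with 4 ng/ml IFN-beta, incubated 1 h, then dosed with compounds over eight 1:5 steps up to 46 uM final. After 24 h at 37 C, HiBiT lytic reagent was added and luminescence read after 10 min lysis in the dark.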
Consider `CN1C(=O)CN=C(c2ccccc2)c2cc(Cl)ccc21`, for which the Potency result was “inactive”.
On the same count and under the same terms, as for `C[N+]1(CCC(C(N)=O)(c2ccccc2)c2ccccc2)CCCCC1`, the entry is “inactive”.
In the case of `COP(=S)(OC)Oc1ccc(S(N)(=O)=O)cc1`, the Potency entry is “inactive”.
Consider `Cc1nnc2n1-c1sc(CCC(=O)N3CCOCC3)cc1C(c1ccccc1Cl)=NC2`, for which the Potency result is “inactive”.
`ClCc1cccc(Cl)c1`: the Potency result was “inactive”.
For `CCNc1nc(Cl)nc(NCC)n1`, the Potency entry was “inactive”.
Same read-out and setting: under `CCc1cc(OC)c(C[C@H](C)N)cc1OC` stands “inactive”; under `COP(=S)(OC)Oc1ccc(Sc2ccc(OP(=S)(OC)OC)cc2)cc1`, “inactive”; under `NC1(c2ccccc2)CCCCC1`, “inactive”.
On the same count and under the same terms, as for `CC(Cc1ccccc1)NCCCCl` (configuration not stated), the entry is “inactive”.
Still for that read-out and setting: under `CCOC(=O)c1ncn2c1CN(C)C(=O)c1c(I)cccc1-2` stands “inactive”.
Regarding `CCCC[N+]1(C)[C@@H]2CC(OC(=O)[C@H](CO)c3ccccc3)C[C@H]1[C@@H]1O[C@@H]12` (some centres not stated), the Potency result is “inactive”.
On to `O=C(CCCN1CCC(n2c(=O)[nH]c3ccccc32)CC1)c1ccc(F)cc1`, for which the Potency result was “inactive”.
Same read-out and setting: under `C=CCN1CC[C@]23CCCC[C@H]2[C@H]1Cc1ccc(O)cc13` stands “inactive”; under `CN(C)CCc1c[nH]c2cccc(O)c12`, “inactive”; under `Cc1c(Cl)c(=O)oc2cc(OP(=O)(OCCCl)OCCCl)ccc12`, “inactive”.

The target of another test is Protein phosphatase 1D (Homo sapiens) (UniProt O15297). The test is described as follows: RapidFire Mass Spectrometry qHTS Assay for Modulators of WT P53-Induced Phosphatase 1 (WIP1) (AID 1347424).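 Note: amount of dephosphorylated VEPPL-S-QETFS peptide product formed by WIP1.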 Note: potency is the fitted concentration of half-maximal effect. Particulars: WIP1 dephosphorylation of phosphopeptide, RapidFire MS; series mostly up to 63 µM. In a few lines:
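WIP1 (10 nM final) was preincubated 1 h at room temperature with compounds in Tris-HCl pH 7.5, 30 mM MgCl2, TCEP, EGTA, BSA; 2 uM VEPPL-pS-QETFS phosphopeptide was added for 5 min, quenched with formic acid, and dephosphorylated product quantified by RapidFire MS.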
On to `CCOC(=O)NC(O)C(Cl)(Cl)Cl` (configuration not stated), for which the Potency entry was “inactive”.
Same read-out and setting: under `CCOC(=O)C1(c2ccccc2)CCN(CCc2ccc(N)cc2)CC1` stands “inactive”; under `C[C@]12CC[C@H]3[C@@H](CCC4=CC(=O)CC[C@@]43C)[C@@H]1CC[C@@H]2C(=O)O`, “inactive”; under `CCC(=O)C(CCN(C)C)(c1ccccc1)c1ccccc1`, “inactive”.
`OC(c1ccccc1)(c1ccccc1)C1CCNCC1`: the Potency entry was “inactive”.
For `Sc1ccccc1Cl`, the Potency entry is “inactive”.
On the same count and under the same terms, under `COc1ccc(CN2CCNCC2)c(OC)c1OC` stands “inactive”; under `CC1COC2(c3ccccc3Cl)c3cc(Cl)ccc3NC(=O)CN12` (configuration not stated), “inactive”; under `Nc1ccc(N)cc1`, “inactive”.
Consider `COc1cc(CC(C)N)c(OC)cc1Br` (configuration not stated), for which the Potency entry was “inactive”.
Still for that read-out and setting: as for `C[C@H]1CNCCc2ccc(Cl)cc21`, the entry is “inactive”; as for `C[C@H]1C(=O)O[C@@H]2CCN3CC=C(COC(=O)[C@](C)(O)[C@]1(C)O)[C@H]23`, “inactive”; as for `Cc1ccc([N+](=O)[O-])[c]2c1[O][Hg]2`, 3.98 µM (active).
Same read-out and setting: as for `CC(Cc1ccc2c(c1)OCO2)NO` (configuration not stated), the entry is “inactive”; as for `CN(C)C(=S)SSC(=S)N(C)C`, “inactive”; as for `CN1C(=O)CN=C(c2ccccc2)c2cc([N+](=O)[O-])ccc21`, “inactive”.
Still for that read-out and setting: as for `O=c1[nH]c2cc(Cl)ccc2n1C1CCNCC1`, the entry is “inactive”; as for `CN1C(=O)CN=C(c2ccccc2)c2cc(Cl)ccc21`, “inactive”.
`ClCc1cccc(Cl)c1`: the Potency entry is “inactive”.
Same read-out and setting: under `CCNc1nc(Cl)nc(NCC)n1` stands “inactive”; under `CCc1cc(OC)c(C[C@H](C)N)cc1OC`, “inactive”.
The same measure, in the same setting: under `COP(=S)(OC)Oc1ccc(Sc2ccc(OP(=S)(OC)OC)cc2)cc1` stands “inactive”; under `NC1(c2ccccc2)CCCCC1`, “inactive”.
On the same count and under the same terms, as for `CN(C)CCc1c[nH]c2cccc(O)c12`, the entry is “inactive”; as for `Cc1c(Cl)c(=O)oc2cc(OP(=O)(OCCCl)OCCCl)ccc12`, “inactive”.

For another test the target is unchanged. As to the kind of experiment: Rhodamine-PBP qHTS Assay for Modulators of WT P53-Induced Phosphatase 1 (WIP1) (AID 1347425). Particulars: recombinant WIP1, Rhodamine-PBP phosphate fluorescence, real-time; series mostly up to 57.5 µM. In a few lines:
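Steps: enzyme with Rh-PBP sensor and compounds, room-temperature incubation of 1 hr, baseline read, addition of VEPPL-pS-QETFS (10 uM final), kinetic fluorescence reads at 525/598 nm. Activity equals final minus baseline signal.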
(In general: qHTS replaces the single test concentration by a dilution series.)
Consider `Nc1ccccc1C(=O)OCC(O)CO` (configuration not stated), for which the outcome was inactive.
In the case of `COc1cc(C[C@@H](C)N)c(OC)cc1Br`, the outcome was inactive.
The same measure, in the same setting: as for `Sc1ccccc1Cl`, the entry is “inactive”.
Take `C[C@H]1C(=O)O[C@@H]2CCN3CC=C(COC(=O)[C@](C)(O)[C@]1(C)O)[C@H]23`: the result was inactive.
The same measure, in the same setting: under `C=CC[C@]1(O)CC[C@H]2[C@@H]3CCC4=CC(=O)CCC4=C3C=C[C@@]21C` stands “inactive”; under `CC(Cc1ccc2c(c1)OCO2)NO` (configuration not stated), “inactive”; under `O=C(N[C@H]1N=C(c2ccccc2F)c2cccc3c2N(CC3)C1=O)c1cc2ccccc2[nH]1`, “inactive”.
On the same count and under the same terms, as for `c1ccc2nc(N3CCNCC3)ccc2c1`, the entry is “inactive”; as for `C[N+]1(CCC(C(N)=O)(c2ccccc2)c2ccccc2)CCCCC1`, “inactive”; as for `COP(=S)(OC)Oc1ccc(S(N)(=O)=O)cc1`, “inactive”.
The same measure, in the same setting: as for `Cc1nnc2n1-c1sc(CCC(=O)N3CCOCC3)cc1C(c1ccccc1Cl)=NC2`, the entry is “inactive”; as for `ClCc1cccc(Cl)c1`, “inactive”; as for `COP(=S)(OC)Oc1ccc(Sc2ccc(OP(=S)(OC)OC)cc2)cc1`, “inactive”.
`CC(Cc1ccccc1)NCCCCl` (configuration not stated): the result was inactive.
On the same count and under the same terms, as for `CCOC(=O)c1ncn2c1CN(C)C(=O)c1c(I)cccc1-2`, the entry is “inactive”; as for `CCCC[N+]1(C)[C@@H]2CC(OC(=O)[C@H](CO)c3ccccc3)C[C@H]1[C@@H]1O[C@@H]12` (some centres not stated), “inactive”; as for `O=C(CCCN1CCC(n2c(=O)[nH]c3ccccc32)CC1)c1ccc(F)cc1`, “inactive”.
On the same count and under the same terms, under `C=CCN1CC[C@]23CCCC[C@H]2[C@H]1Cc1ccc(O)cc13` stands “inactive”.
Still for that read-out and setting: as for `CN(C)CCc1c[nH]c2cccc(O)c12`, the entry is “inactive”.

Tested on in a further test: not listed separately
As to the kind of experiment: Primary qHTS for inhibitors of SARS-S pseudo-typed particle cell entry (AID 1479145; calls by dose curve; note: nearly all actives have a fitted effect of over 45% in size; note: potency is the fitted concentration of half-maximal effect). Particulars: SARS-S pseudotyped particle cell entry, luciferase reporter; series mostly up to 57.1 µM.
In the case of `Nc1ccccc1C(=O)OCC(O)CO` (configuration not stated), the Potency entry is “inactive”.
On the same count and under the same terms, as for `CCOC(=O)C1(c2ccccc2)CCN(CCc2ccc(N)cc2)CC1`, the entry is “inactive”; as for `COc1ccc(CN2CCNCC2)c(OC)c1OC`, “inactive”; as for `CC1COC2(c3ccccc3Cl)c3cc(Cl)ccc3NC(=O)CN12` (configuration not stated), “inactive”.
The same measure, in the same setting: under `Cc1ccc([N+](=O)[O-])[c]2c1[O][Hg]2` stands 10 µM (active).
Same read-out and setting: as for `O=C(N[C@H]1N=C(c2ccccc2F)c2cccc3c2N(CC3)C1=O)c1cc2ccccc2[nH]1`, the entry is “inactive”.
Take `CN(C)C(=S)SSC(=S)N(C)C`: the Potency is 0.708 µM (active).
Same read-out and setting: as for `COP(=S)(OC)Oc1ccc(S(N)(=O)=O)cc1`, the entry is “inactive”; as for `Cc1nnc2n1-c1sc(CCC(=O)N3CCOCC3)cc1C(c1ccccc1Cl)=NC2`, “inactive”.
In the case of `CCCC[N+]1(C)[C@@H]2CC(OC(=O)[C@H](CO)c3ccccc3)C[C@H]1[C@@H]1O[C@@H]12` (some centres not stated), the Potency result was “inactive”.
Still for that read-out and setting: as for `C=CCN1CC[C@]23CCCC[C@H]2[C@H]1Cc1ccc(O)cc13`, the entry is “inactive”; as for `Cc1c(Cl)c(=O)oc2cc(OP(=O)(OCCCl)OCCCl)ccc12`, “inactive”.

The record behind these values is PubChem BioAssay (NCATS).
